# Pf growth 96h – Primary qHTS for delayed death inhibitors of the malarial parasite plastid, 96 hour incubation; P. falciparum luciferase reporter growth, 96 h; Potency, µM (highest dose often 28.7 µM), for the others: top-dose activity change, negative = inhibition, most hits filed as inhibitors; actives 6.9% (n = 320,000); AID 504834, 2011; further: potency means the concentration at half of the fitted maximal effect; on the % scale 0 is the no-effect control and ±100 the full control effect
#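 P. falciparum expressing integrated firefly luciferase grown in erythrocytes (2% hematocrit, 0.05% parasitemia final) with compounds for 96 hours at 37 C, 5% CO2. Growth inhibition read as loss of luminescence after adding luciferase detection reagent.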
# HCMV inh – qHTS Assay for inhibitors of the human cytomegalovirus (HCMV); actives 4.5% (n = 410,000); activity change, negative = inhibition, % at 57.5 µM; HFF cells, HCMV-luciferase reporter, 72 h; stronger effect = lower value; AID 1259415, 2018; in the data active means activity change below about -60%; inconclusive means no clear call, values can overlap the other calls; inactive means above about -39%; further: on the % scale 0 is the no-effect control and ±100 the full control effect
#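 Human foreskin fibroblasts infected with luciferase-reporter HCMV at MOI 1 PFU/cell, compounds at two doses. Luciferase measured 72 h post infection; normalized to buffer-only basal and Salinomycin (10uM) controls.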
# Shiga inhibitor – A qHTS for Small Molecule Inhibitors of Shiga Toxin | Vero cells, Shiga toxin protein synthesis inhibition reporter | actives 9.2% (n = 290,000) | inhibition, % at 38.7 µM; in the data active means inhibition mostly above about 28%, no sharp cut-off; inactive means mostly below about 43%; further: 0% is about no effect
# Pf growth 48h – Primary qHTS for delayed death inhibitors of the malarial parasite plastid, 48 hour incubation; actives 5.9% (n = 310,000); Potency, µM (highest dose often 28.7 µM), for the others: at the top dose activity change, negative = inhibition, actives largely listed as inhibitors; AID 504832, 2011; P. falciparum luciferase growth in erythrocytes, 48 h; further: potency means the concentration at half of the fitted maximal effect; on the % scale 0 is the no-effect control and ±100 the full control effect
#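 Read-out is firefly luciferase luminescence from an integrated reporter in P. falciparum, so falling signal marks reduced parasite growth. Infected erythrocytes were at 2% hematocrit and 0.1% parasitemia (final) in Albumax-supplemented RPMI 1640.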
# CHX counter – Cycloheximide Counterscreen for Small Molecule Inhibitors of Shiga Toxin; cell reporter, cycloheximide protein synthesis inhibition counterscreen; max response, %; actives 12% (n = 300,000); in the data active means max response mostly above about 13%, no sharp cut-off; inactive means mostly below about 14%; further: read at 38.3 µM for the half of the compounds with a filed dose; 0% is about no effect
# HCV inhibitor – qHTS Assay for Inhibitors of Hepatitis C Virus (HCV). Huh7.5.1 HCVcc-Cre infection, luciferase reporter, 44 h. Potency, µM (titrated, usually from 41.8 µM), for inactives: at the top dose activity change, negative = inhibition, most hits filed as inhibitors. actives 3.4% (n = 340,000); further: potency means the concentration at half of the fitted maximal effect; on the % scale 0 is the no-effect control and ±100 the full control effect
#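 Seed cells (1,000/well) for 4 h; treat with compound and infect with HCVcc-Cre, moi about 0.5. Incubate 44 h, then detect luciferase activity.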
# * = called active by the depositor; ? = inconclusive; . = no result given; + = active, no number; [ ] = another dose, or the depositor's remark. Most compounds without a hit are left out; they make up all but 21% or so of the library. Unless noted, the call rests on the fitted dose curve; in most records, active means well fitted inhibition curve with a large enough effect; inconclusive means small, poorly fitted or top-dose-only effect, or another doubt; inactive means no such curve, though single readings can be large or run the other way.
SMILES,Pf growth 96h,HCMV inh,Shiga inhibitor,Pf growth 48h,CHX counter,HCV inhibitor
Fc1ccccc1COc1ccc(Br)cc1CNCc1ccncc1,11.7µM*,-23.9,-6.9,.,-6.2,-13.3%
Cc1nn(C)c(Sc2ccccc2N)c1[N+](=O)[O-],5.0%,?,90.1,9.4%,28.7*,1.1%
O=C(CN(C(=O)c1csnn1)c1ccccc1F)NC1CCCCC1,0.5%,-39.9,1.7,10.7%,-5.0,6.3%
COc1cc(Br)cc(C2C3=C(CCCC3=O)N(c3ccc(F)cc3)C3=C2C(=O)CCC3)c1O,?,-4.6,-13.5,5.22µM*,0.6,?
COc1ccc(CCNc2cc(C)nc3c(-c4ccccc4OC)cnn23)cc1OC,?,.,-10.0,13.1µM*,10.7,12.6µM*
Cc1ccc2nc(C3CCN(S(=O)(=O)c4ccc5ccccc5c4)CC3)[nH]c2c1,?,-79.8*,-9.4,?,-1.2,?
CC(=O)N1CCN(S(=O)(=O)c2cccc(C(=O)NNC(=O)COc3ccc(F)cc3)c2)CC1,3.1%,53.2,.,-1.2%,.,-1.0%
Cc1cc(/C=N/NC(=O)c2ccc(O)cc2)c(C)n1CC(C)C,-19.0%,?,82.0*,0.0%,47.8*,-10.2%
CC(C)(C)NC(=O)CSc1nc2ccccc2c(=O)[nH]1,77.1%,179.3,17.8,11.7µM*,32.4*,12.8%
Cc1c(C(=O)NNC(=S)Nc2cccc(Cl)c2)nnn1-c1ccccc1,19.7%,25.7,+,23.2%,57.3*,9.3%
O=c1c2c3nc4ccccc4nc3n(-c3cccc(F)c3)c2ncn1Cc1ccc2c(c1)OCO2,?,.,-2.1,0.0%,-2.7,.
CCC(C(=O)N1CCN(c2cc(Cl)ccc2C)CC1)n1nc(C)n2c(cc3occc32)c1=O (stereo not drawn),.,-29.0,.,.,.,.
COc1ccccc1CCn1cnc(C)c1CC(C)C,.,-17.5,.,.,.,.
COc1cc2oc(=O)cc(-c3ccc(-c4ccc(N(C)C)cc4)cc3)c2c(OC)c1OC,.,-11.5,+,.,64.4*,-21.7%
CCCc1cc(=O)oc2cc(C)c3c(C(C)(C)C)coc3c12,.,4.6,.,.,.,.
CCC(C)c1ccc(NC(=O)c2[nH]c(C)c(C(C)=O)c2C)cc1 (stereo not drawn),3.29µM*,55.8,71.3*,4.65µM*,23.0*,?
Cc1ccc(C(C)(O)CS(=O)(=O)Cc2ccccc2Cl)cc1 (stereo not drawn),6.7%,9.0,25.9,11.1%,0.9,7.8%
CCOc1ccccc1NC(=O)C(=O)c1cc(C)n(-c2ccc(F)cc2)c1C,.,22.1,.,.,.,.
COc1ccc(/C=C/C(=O)Nc2cc(S(=O)(=O)N3CCCCC3)ccc2N2CCCCC2)cc1OC,?,-3.9,11.6,?,-1.2,0.0%
O=C(NCc1cccnc1)c1ccc(COc2ccc(Cl)cc2)cc1,313.0%,-86.0*,76.8,35.4%,8.5,?
Cc1ccc(N2C=Nc3ccc(C)c4nc(C)cc2c34)cc1,63.6%,-33.7,7.8,9.28µM*,3.7,1.2%
CCOc1cc(/C=C(/NC(C)=O)C(=O)O)cc(Cl)c1OCc1ccc(Br)cc1,?,?,-10.9,-40.5%,-0.1,0.7%
Cc1cccc(C)c1OCC(=O)Nc1ccc(NC(=O)c2ccco2)cc1,?,-11.9,-1.3,?,9.2,-22.6%
COc1ccc(CNC(=O)c2ccc(C(C)C)cc2)cc1,23.1%,97.4,157.4*,87.0%,46.3*,15.0%
CCOc1ccc(NC(=O)C(=O)NCCN2CCN(C(=O)c3ccc(C)cc3)CC2)cc1,?,?,3.3,-3.9%,-5.9,?
Cc1cc(C)c(NC(=O)C2CCN(C(=O)N3CCOc4ccccc43)CC2)c(C)c1,.,-15.6,.,.,.,.
Cn1c(SCC(=O)N2CCN(c3ccccc3)CC2)nnc1-c1ccccc1,46.9%,-30.9,4.0,38.8%,-0.8,?
